# Most compounds without a hit are left out; they make up all but 18% or so of the library.
# DT40 TDP1 CPT: DT40-hTDP1 cell growth loss with CPT; chicken DT40 Tdp1-/-;hTDP1 cells + 20 nM CPT, ATP luminescence, 48 h; Potency, µM (titrated, usually from 46.2 µM), inactives show at the top dose activity change, negative = growth inhibition, actives largely listed as inhibitors; actives 12% (n = 420,000); also: potency is read from the fitted curve at half-maximal effect; nearly all actives have a fitted effect of over 55% in size
#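 Chicken DT40 Tdp1-/- cells complemented with human TDP1, 400 cells/well, exposed to compounds plus 20 nM camptothecin for at least 48 h at 37 C; viability read as ATP content by CellTiter-Glo luminescence.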
# DT40 TDP1 no CPT: qHTS for Inhibitors of human tyrosyl-DNA phosphodiesterase 1 (TDP1): qHTS in cells in absence of CPT | Potency, µM (doses to about 46.2 µM), for the others: at the top dose activity change, negative = growth inhibition, most hits filed as inhibitors | DT40 Tdp1-/- hTDP1 cells, no CPT, ATP luminescence, 48 h | AID 686978, 2013 | actives 15% (n = 420,000); also: potency is read from the fitted curve at half-maximal effect; nearly all actives have a fitted effect of over 55% in size
#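 Seeded 400 DT40-hTDP1 cells/well (vehicle DMSO, no 20 nM CPT); pinned compounds; ≥48 hr at 37 °C; CellTiter-Glo luminescence as viability measure.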
# CtBP-E1A inh: CtBP/E1A binding inhibition; AlphaScreen GST-E1A/His-CtBP binding, 1536-well; stronger effect = lower value; activity change, % (no concentration beside the values); actives 0.49% (n = 340,000); AID 651724; in the data active = activity change below about -65%; inconclusive = mostly about -30% to -63%
#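 Homogeneous bead-based format: GST-tagged E1A captured on glutathione donor beads, His-tagged CtBP on nickel acceptor beads; compounds precede bead addition by 2 h at 37 °C.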
# Six1-Eya2 inh: inhibitors of human Six1/Eya2 interaction | activity change, % (test concentration not listed) | Q15475+O00167 | actives 0.56% (n = 360,000) | AID 651725 | AlphaScreen GST-Six1/His-Eya2 binding, biochemical; stronger effect = lower value; in the data active = activity change below about -65%; inconclusive = mostly about -30% to -63%
#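 Homogeneous AlphaScreen proximity assay pairing GST-Six1 with His-tagged Eya2 (added as 5X mix: 250 nM and 500 nM) in 50 mM Tris pH 8.0, 300 mM NaCl, 1 mM TCEP. Glutathione donor and nickel acceptor beads; 1 h, 37 °C, dark.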
# TDP1 inh: blocks human tyrosyl-DNA phosphodiesterase 1; actives 0.28% (n = 350,000); Q9NUW8; Potency, µM (highest dose often 130 µM), for the others: at the top dose activity change, negative = inhibition, usual class: inhibitors; AID 485290; recombinant TDP1, AlphaScreen DNA substrate cleavage; also: potency is read from the fitted curve at half-maximal effect; nearly all actives have a fitted effect of over 40% in size
# Target sequence (Q9NUW8 whole entry, looked up): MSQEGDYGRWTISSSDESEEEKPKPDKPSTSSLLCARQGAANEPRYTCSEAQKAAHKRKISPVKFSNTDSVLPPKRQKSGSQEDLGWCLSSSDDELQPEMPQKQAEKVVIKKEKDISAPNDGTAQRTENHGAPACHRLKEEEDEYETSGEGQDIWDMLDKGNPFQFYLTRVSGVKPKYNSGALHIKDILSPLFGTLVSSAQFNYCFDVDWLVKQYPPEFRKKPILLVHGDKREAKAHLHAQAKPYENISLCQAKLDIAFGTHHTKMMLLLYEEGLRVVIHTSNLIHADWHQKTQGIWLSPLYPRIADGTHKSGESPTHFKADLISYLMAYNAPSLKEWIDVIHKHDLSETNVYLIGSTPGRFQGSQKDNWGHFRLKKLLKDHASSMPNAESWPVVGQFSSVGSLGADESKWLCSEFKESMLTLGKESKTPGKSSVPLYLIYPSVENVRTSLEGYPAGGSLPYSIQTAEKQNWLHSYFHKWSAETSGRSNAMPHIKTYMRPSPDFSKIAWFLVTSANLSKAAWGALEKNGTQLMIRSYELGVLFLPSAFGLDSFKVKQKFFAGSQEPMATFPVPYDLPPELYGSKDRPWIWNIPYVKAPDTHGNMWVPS
#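 Compounds were preincubated with Tdp1 (1 nM final) for 15 min at room temperature before substrate (15 nM final) started a 5 min reaction; beads (10 ug/ml final) were then added for 10 min before AlphaScreen detection.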
# IL1B secr inh: blocks inflammasome-driven IL-1 beta release | THP-1 LPS/ATP IL-1B secretion, AlphaLISA, 16 h; stronger effect = lower value | activity change, % at 57.5 µM | actives 4.7% (n = 360,000); in the data active = activity change below about -50%; inconclusive = mostly about -30% to -49%
#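 THP-1 cells pretreated 1 hr with compounds (up to 57.5 uM final), then stimulated with LPS (250 ng/mL final) plus ATP (1.25 mM final); secreted IL-1B measured by AlphaLISA after 16 hr, decreased signal indicating inhibition.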
# * = called active by the depositor; ? = inconclusive; · = no result shown; [ ] = dose if it differs, or a comment. Unless noted, calls follow the shape of the dose curve; as a rule, active = well fitted curve in the direction sought with a large enough effect; inconclusive = small, poorly fitted or top-dose-only effect, or another doubt; inactive = no such curve, though single readings can be large; an effect the other way counts as inactive or inconclusive. % is scaled to controls: 0 for no effect and ±100 for the full control effect.
SMILES,DT40 TDP1 CPT,DT40 TDP1 no CPT,CtBP-E1A inh,Six1-Eya2 inh,TDP1 inh,IL1B secr inh
CC(C)(C)n1nnnc1C(C1CC1)N1CCN(C/C=C/c2ccccc2)CC1 (stereo not given),-23.6%,?,-1.0,-3.2,·,-15.4
CCOc1ccccc1N1CCN(C(=O)c2c(CC)noc2C)CC1,-4.8%,-8.1%,5.5,2.9,5.6%,12.1
NNC(=O)c1oc2nc(-c3ccco3)cc(-c3ccco3)c2c1N,?,?,0.3,?,·,-53.3*
CCOC(=O)c1ccc(Oc2nc(NC(C)(C)C)nc(N(C)C)n2)cc1,13µM*,20.6µM*,-5.5,7.6,-0.7%,-14.8
O=c1cc(N2CCN(c3ccc(F)cc3)CC2)[nH]c(=O)n1-c1cccc(Br)c1,10.3µM*,18.4µM*,·,·,-4.4%,·
Cc1ccc(OCC(=O)N/N=C/c2cccn2C)cc1C,-8.7%,?,?,-25.1,9.4%,?
COc1ccc(NC(=O)CSCC(=O)Oc2c(OC)cccc2OC)cc1,2.4%,0.5%,1.3,4.7,-3.4%,12.9
CCOC(=O)C1=CCN(S(=O)(=O)c2ccccc2Cl)C1c1cccc(Cl)c1 (stereo not given),?,?,4.5,-2.4,·,75.3
COc1cc(C)ccc1OCCOCCOc1cccc2ccc(C)nc12,16.4µM*,16.4µM*,4.1,4.3,-5.4%,27.2
CCCc1ccccc1OCCNS(=O)(=O)c1cc2c(cc1C)OCC(=O)N2,14.6µM*,11.6µM*,0.0,-23.9,10.2%,-98.6*
COc1cc(-c2noc(-c3ccccc3C(=O)NCc3ccco3)n2)cc(OC)c1OC,?,?,-14.8,0.7,4.1%,-24.1
Cc1cc(C)c(S(=O)(=O)N2CCCC2=O)c(C)c1,14.6%,0.8%,3.4,-0.1,0.0%,7.2
COc1cc2c(cc1OC)CN(C(=O)/C=C/c1cccc([N+](=O)[O-])c1)CC2,-38.3%,?,1.8,-1.6,12.8%,31.0
CC1Cc2cc(S(=O)(=O)NCc3ccc(F)cc3)ccc2N1C(=O)C1CCC1 (stereo not given),?,2.91µM*,·,·,0.0%,·
NC(CCc1ccccc1)c1csc(Nc2nncc3ccccc23)n1 (stereo not given),20.6µM*,20.6µM*,-0.2,9.1,·,?
O=C(N/N=C/C(Br)=C\c1ccccc1)c1cccs1,14.6µM*,13µM*,-80.9*,-10.5,8.7%,·
CC1CC(CC(=O)Nc2nc(-c3ccccc3)cs2)C(=O)O1 (stereo not given),1.2%,?,·,0.6,5.5%,-9.7
c1ccc(Nc2nc(NCc3ccco3)nc3nccnc23)cc1,-2.7%,-25.6%,·,·,50.1µM*,·
Cc1cc(C)n2nc(SCC(=O)N/N=C/c3ccccc3F)nc2n1,?,?,-15.3,-10.8,6.4%,1.2
C=CCOc1cccc(/C=N/NC(=O)CN(c2cc(Cl)ccc2OC)S(=O)(=O)c2ccc(C)c([N+](=O)[O-])c2)c1,?,16.4µM*,5.9,-6.9,2.7%,-7.3
O=C(Cc1ccc(F)cc1)Nc1cc(S(=O)(=O)N2CCOCC2)ccc1N1CCCCC1,?,23.1µM*,4.8,1.0,·,20.1
COc1ccc(/C=C2\SC(=S)N(CCCC(=O)NNC(=O)c3ccccc3O)C2=O)cc1,?,8.2µM*,·,-16.0,-15.0%,68.8
O=C(Nc1ccccc1)NC1CCCCC1,-5.7%,1.7%,1.3,0.2,-1.5%,-12.0
COC(=O)C(NS(=O)(=O)c1ccc(N2CCCC2=O)cc1)c1ccccc1 (stereo not given),-0.6%,5.6%,-5.8,0.4,2.0%,0.0
